PubChem BioAssay (EPA / NIEHS)
Inconclusive results are not listed. Calls of active or inactive are those of the source. Rule for the calls, unless noted: active = hit-call score of the fitted dose curve at least 0.9, where 1 is the maximum; inconclusive = response in the unintended direction; inactive = score below 0.9.

Columns and labels:
[1] = target: CCAAT/enhancer-binding protein beta (Homo sapiens) (UniProt P17676); test: ATG_C_EBP_CIS: Attagene CIS-FACTORIAL HepG2 Assay for human CCAAT/Enhancer Binding Protein (C/EBP) beta (AID 2282927; active = hit-call score of the fitted dose curve at least 0.9, where 1 is the maximum; inactive = score below 0.9); details: HepG2 Attagene cis-factorial transcription factor reporter; actives raise or lower the signal
Chain of CCAAT/enhancer-binding protein beta (Homo sapiens) (P17676 whole entry, looked up): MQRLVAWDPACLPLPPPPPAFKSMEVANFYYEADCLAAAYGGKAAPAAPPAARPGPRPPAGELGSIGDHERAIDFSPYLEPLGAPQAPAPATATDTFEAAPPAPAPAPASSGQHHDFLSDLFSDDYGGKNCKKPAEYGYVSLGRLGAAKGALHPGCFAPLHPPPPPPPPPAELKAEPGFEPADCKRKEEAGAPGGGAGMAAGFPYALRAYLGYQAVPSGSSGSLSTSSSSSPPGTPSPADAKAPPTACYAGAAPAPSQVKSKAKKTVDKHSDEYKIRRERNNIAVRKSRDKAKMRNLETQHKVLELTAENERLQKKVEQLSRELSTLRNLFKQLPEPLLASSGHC
Procedure, shortened: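 Changes in reporter mRNA, rather than exogenous chimeric receptor activity, reflect native C/EBP signalling in transfected HepG2 cells dosed for 24 h; transcripts are detected by RT-PCR and capillary electrophoresis.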

[2] = ATG_CMV_CIS: Attagene CIS-FACTORIAL HepG2 Assay for human CMV (Internal Marker) (AID 2282928; active = hit-call score of the fitted dose curve at least 0.9, where 1 is the maximum; inactive = score below 0.9;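 note: endpoint acts as a background internal control marker rather than a target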); details: HepG2 CMV promoter reporter, transcription factor profiling; actives raise or lower the signal
Procedure, shortened: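 Fluorescence intensity of RT-PCR-derived reporter fragments, resolved by capillary electrophoresis, gives the signal. HepG2 liver cells bearing transfected cis-element reporters were treated 24 h; activity in either direction was fit relative to DMSO-treated controls.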

[3] = ATG_AP_2_CIS: Attagene CIS-FACTORIAL HepG2 Assay for human Activator Protein 2 (AP-2) (AID 2282932; active = hit-call score of the fitted dose curve at least 0.9, where 1 is the maximum; inactive = score below 0.9); details: HepG2 AP-2 cis-reporter, Attagene transcription factor profiling; actives raise or lower the signal
Procedure, shortened: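 Endogenous transcription factor activity is reported through transfected multiplex reporter constructs in HepG2, after 24 h of compound exposure. Transcripts were quantified by RT-PCR and capillary electrophoresis of fluorescent fragments. Bidirectional fit against DMSO.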

[4] = ATG_BRE_CIS: Attagene CIS-FACTORIAL HepG2 Assay for human Bone Morphogenetic Protein (BMP) Response Element (BRE) (AID 2282933; active = hit-call score of the fitted dose curve at least 0.9, where 1 is the maximum; inactive = score below 0.9); details: HepG2 BMP response element reporter, Attagene transcription factor profiling; actives raise or lower the signal
Procedure, shortened: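 Multiplexed cis-reporter assay, HepG2, 24 h exposure. mRNA from reporter units quantified via RT-PCR/CE; DMSO baseline; bidirectional curve fit.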

[5] = target: Transcription factor E2F1 (Homo sapiens) (UniProt Q01094); test: ATG_E2F_CIS: Attagene CIS-FACTORIAL HepG2 Assay for human E2F Transcription Factor 1 (AID 2282935; active = hit-call score of the fitted dose curve at least 0.9, where 1 is the maximum; inactive = score below 0.9); details: HepG2 Attagene cis-reporter, E2F reporter RNA transcripts; actives raise or lower the signal
Chain of Transcription factor E2F1 (Homo sapiens) (Q01094 whole entry, looked up): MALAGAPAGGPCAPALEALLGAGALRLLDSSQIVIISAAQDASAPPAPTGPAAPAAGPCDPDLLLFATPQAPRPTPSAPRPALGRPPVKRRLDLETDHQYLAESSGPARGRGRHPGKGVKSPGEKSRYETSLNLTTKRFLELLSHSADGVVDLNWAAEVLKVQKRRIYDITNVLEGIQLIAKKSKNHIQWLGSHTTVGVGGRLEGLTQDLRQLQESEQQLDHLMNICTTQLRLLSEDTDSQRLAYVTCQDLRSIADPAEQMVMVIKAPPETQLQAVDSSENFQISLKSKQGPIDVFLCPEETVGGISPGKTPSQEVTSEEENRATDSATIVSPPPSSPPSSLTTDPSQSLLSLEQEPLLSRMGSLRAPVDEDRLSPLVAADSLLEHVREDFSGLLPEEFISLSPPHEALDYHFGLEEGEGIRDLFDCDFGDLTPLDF
Procedure, shortened: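 Gain or loss of reporter transcript, fitted against DMSO, reflects E2F1-driven transcription. Transiently transfected HepG2 dosed 24 h before RNA isolation. Quantified by fluorescent RT-PCR products separated by capillary electrophoresis.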

[6] = ATG_E_Box_CIS: Attagene CIS-FACTORIAL HepG2 Assay for human Enhancer Box (E-box) (AID 2282936; active = hit-call score of the fitted dose curve at least 0.9, where 1 is the maximum; inactive = score below 0.9); details: HepG2 E-box cis-reporter transcription, actives raise or lower the signal
Procedure, shortened: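 E-box-driven reporter transcripts measured in transiently transfected HepG2 after 24 h exposure: RNA reverse-transcribed, PCR-amplified, fluorescently labelled, digested and resolved by capillary electrophoresis. Gain or loss relative to DMSO.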

[7] = ATG_M_61_CIS: Attagene CIS-FACTORIAL HepG2 Assay for M61 Transcription Factor (Internal Marker) (AID 2282937; active = hit-call score of the fitted dose curve at least 0.9, where 1 is the maximum; inactive = score below 0.9); details: HepG2 Attagene CIS-FACTORIAL M61 internal marker reporter; actives raise or lower the signal
Procedure, shortened: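 HepG2 cells transiently transfected with cis-element-driven multiple reporter transcription units, dosed for 24 h. Reporter mRNA measured by RT-PCR, 6-FAM primer-extension labelling, HpaI digestion and capillary electrophoresis; bidirectional fit versus DMSO baseline.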

[8] = ATG_EGR_CIS: Attagene CIS-FACTORIAL HepG2 Assay for human Early Growth Response 1 (EGR1) (AID 2282938; active = hit-call score of the fitted dose curve at least 0.9, where 1 is the maximum; inactive = score below 0.9); details: HepG2 Attagene CIS-FACTORIAL EGR reporter mRNA; actives raise or lower the signal
Procedure, shortened: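 HepG2 cells transiently transfected with cis-promoter-driven multiplexed reporter transcription units; reporter mRNA measured 24 h after compound dosing by RT-PCR, 6-FAM primer extension, HpaI digestion and capillary electrophoresis. Bidirectional fit versus DMSO baseline.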

[9] = ATG_Ets_CIS: Attagene CIS-FACTORIAL HepG2 Assay for human Erythroblast Transformation Specific (ETS) (AID 2282941; active = hit-call score of the fitted dose curve at least 0.9, where 1 is the maximum; inactive = score below 0.9); details: HepG2 ETS cis-reporter transcription, actives raise or lower the signal
Procedure, shortened: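 Multiplexed reporter transcript profiling: HepG2, 24 h treatment, total RNA to cDNA, PCR, 6-FAM labelling, HpaI cut, capillary electrophoresis. Gain- or loss-of-signal fitted against DMSO.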

[10] = target: Hepatocyte nuclear factor 3-beta (Homo sapiens) (UniProt Q9Y261); test: ATG_FoxA2_CIS: Attagene CIS-FACTORIAL HepG2 Assay for human Forkhead box A2 (FOXA2) (AID 2282942; active = hit-call score of the fitted dose curve at least 0.9, where 1 is the maximum; inactive = score below 0.9); details: HepG2 cis-reporter transcription factor activity, 24 h; actives raise or lower the signal
Chain of Hepatocyte nuclear factor 3-beta (Homo sapiens) (Q9Y261 whole entry, looked up): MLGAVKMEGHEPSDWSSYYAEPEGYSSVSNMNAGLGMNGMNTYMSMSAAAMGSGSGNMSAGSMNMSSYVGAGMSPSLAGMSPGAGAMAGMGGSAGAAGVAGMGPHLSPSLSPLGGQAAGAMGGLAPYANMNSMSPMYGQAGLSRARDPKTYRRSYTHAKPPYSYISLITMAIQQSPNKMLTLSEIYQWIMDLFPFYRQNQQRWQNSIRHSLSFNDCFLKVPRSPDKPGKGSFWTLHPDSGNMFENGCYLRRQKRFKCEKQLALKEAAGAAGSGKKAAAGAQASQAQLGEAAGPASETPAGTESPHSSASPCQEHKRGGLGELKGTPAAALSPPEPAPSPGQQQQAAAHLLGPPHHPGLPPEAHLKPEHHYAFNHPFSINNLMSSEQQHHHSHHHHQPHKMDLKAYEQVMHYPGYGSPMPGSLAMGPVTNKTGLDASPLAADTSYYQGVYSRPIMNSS
Procedure, shortened: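 HepG2 cells transiently transfected with multiple cis-regulated reporter transcription units, dosed for 24 h. Reporter mRNA measured by RT-PCR, 6-FAM labelling, HpaI digestion and capillary electrophoresis; bidirectional fitting against DMSO baseline.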

[11] = ATG_FoxO_CIS: Attagene CIS-FACTORIAL HepG2 Assay for human Forkhead box O (FoxO) (AID 2282943; active = hit-call score of the fitted dose curve at least 0.9, where 1 is the maximum; inactive = score below 0.9); details: HepG2 Attagene cis-reporter, FoxO element, mRNA; actives raise or lower the signal
Procedure, shortened: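 Human hepatoma HepG2 cells carry transiently introduced reporter transcription units controlled by cis promoter elements. Chemical treatment lasted 24 h, and mRNA signal was compared with DMSO.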

[12] = TOX21_p53_BLA_p2_viability: Viability Assessment in the Tox21 HCT-116 p53 Agonism Beta-lactamase Assay, Phase 2 (AID 2283591);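 note: compound exposure lasted 16 h at 37 °C; actives lower the ATP signal meaning cytotoxicity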
Procedure, shortened: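 Cytotoxicity readout: CellTiter-Glo ATP luminescence, 30 min at room temperature, after the beta-lactamase read. Cells were HCT116 exposed 16 h at 37C to compounds pin-transferred at 217-fold dilution from DMSO stocks.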

[13] = target: Cellular tumor antigen p53 (Homo sapiens) (UniProt P04637); test: TOX21_p53_BLA_p2_ratio: Tox21 HCT-116 p53 Agonism Beta-lactamase Assay, Ratio, Phase 2 (AID 2283592)
Chain of Cellular tumor antigen p53 (Homo sapiens) (P04637 whole entry, looked up): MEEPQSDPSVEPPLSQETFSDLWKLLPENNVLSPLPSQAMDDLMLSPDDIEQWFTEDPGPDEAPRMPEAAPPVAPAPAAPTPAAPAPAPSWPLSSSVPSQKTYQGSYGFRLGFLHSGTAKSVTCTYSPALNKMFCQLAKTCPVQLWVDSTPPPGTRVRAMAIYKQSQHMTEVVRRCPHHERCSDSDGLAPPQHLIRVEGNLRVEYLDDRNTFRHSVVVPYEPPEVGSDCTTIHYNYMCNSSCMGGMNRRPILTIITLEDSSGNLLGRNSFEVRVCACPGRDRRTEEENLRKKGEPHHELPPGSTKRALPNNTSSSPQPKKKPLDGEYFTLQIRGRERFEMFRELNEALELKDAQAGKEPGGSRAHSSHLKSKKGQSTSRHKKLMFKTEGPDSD
Procedure, shortened: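 Plated HCT116 p53-bla cells (4000/well) received compound after 5 h, then 16 h at 37C/5% CO2. CCF4-AM added, 2 h RT. Ratio of 460 to 530 nm emission taken as the p53 reporter signal.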

[14] = TOX21_p53_BLA_p3_viability: Viability Assessment in the Tox21 HCT-116 p53 Agonism Beta-lactamase Assay, Phase 3 (AID 2283593);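 note: cells exposed to compound for 16 h before reading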
Procedure, shortened: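 Cellular ATP was quantified by CellTiter-Glo luminescence, read after 30 min at room temperature. Beforehand, HCT116 cells (4000/well) received compound 5 h post-seeding, 217-fold diluted from DMSO, then incubated 16 h at 37C.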

[15] = target: Cellular tumor antigen p53 (Homo sapiens) (UniProt P04637); test: TOX21_p53_BLA_p3_ratio: Tox21 HCT-116 p53 Agonism Beta-lactamase Assay, Ratio, Phase 3 (AID 2283596)
Procedure, shortened: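 Cells were seeded at 4000/well, rested 5 h at 37C, then dosed with DMSO compound solutions (217-fold dilution) for 16 h. CCF4-AM substrate was loaded for 2 h at room temperature, and the 460/530 nm emission ratio was fitted for gain of signal versus DMSO.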

[16] = TOX21_p53_BLA_p4_viability: Viability Assessment in the Tox21 HCT-116 p53 Agonism Beta-lactamase Assay, Phase 4 (AID 2283597);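 note: hits lower the luminescence signal meaning cytotoxicity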
Procedure, shortened: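 Readout: ATP luminescence (CellTiter-Glo), measured 30 min after reagent addition at RT. The reagent followed a 2 h CCF4-AM incubation, and the cells had been exposed to compound for 16 h at 37C.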

[17] = target: Cellular tumor antigen p53 (Homo sapiens) (UniProt P04637); test: TOX21_p53_BLA_p5_ratio: Tox21 HCT-116 p53 Agonism Beta-lactamase Assay, Ratio, Phase 5 (AID 2283599)
Procedure, shortened: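 Beta-lactamase reporter ratio (blue 460 nm over green 530 nm, 405 nm excitation) after 2 h CCF4-AM loading, in HCT-116 cells exposed 16 h at 37 C to compounds pinned at 217-fold dilution. Increases relative to DMSO baseline scored.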

[18] = TOX21_p53_BLA_p5_viability: Viability Assessment in the Tox21 HCT-116 p53 Agonism Beta-lactamase Assay, Phase 5 (AID 2283600)
Procedure, shortened: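 Workflow: seed 4000 cells per well, wait 5 h, add compounds (DMSO, 217-fold dilution), incubate 16 h, load CCF4-AM 2 h, add CellTiter-Glo, read luminescence after 30 min.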

[19] = target: Cellular tumor antigen p53 (Homo sapiens) (UniProt P04637); test: TOX21_p53_BLA_p4_ratio: Tox21 HCT-116 p53 Agonism Beta-lactamase Assay, Ratio, Phase 4 (AID 2283601)
Procedure, shortened: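 Signal is the blue/green (460nm/530nm) ratio of cleaved versus uncleaved CCF4-AM substrate, read after 2 h substrate loading. Cells were HCT116 carrying the p53-responsive beta-lactamase reporter, dosed 16 h at 37C, 5% CO2; CellTiter-Glo measured in parallel.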

[20] = target: Estrogen receptor (Homo sapiens) (UniProt P03372); test: NVS_NR_hER: NovaScreen (NVS) Nuclear Receptor Binding Assay for human Estrogen Receptor (ER) (AID 2283348)
Chain of Estrogen receptor (Homo sapiens) (P03372 whole entry, looked up): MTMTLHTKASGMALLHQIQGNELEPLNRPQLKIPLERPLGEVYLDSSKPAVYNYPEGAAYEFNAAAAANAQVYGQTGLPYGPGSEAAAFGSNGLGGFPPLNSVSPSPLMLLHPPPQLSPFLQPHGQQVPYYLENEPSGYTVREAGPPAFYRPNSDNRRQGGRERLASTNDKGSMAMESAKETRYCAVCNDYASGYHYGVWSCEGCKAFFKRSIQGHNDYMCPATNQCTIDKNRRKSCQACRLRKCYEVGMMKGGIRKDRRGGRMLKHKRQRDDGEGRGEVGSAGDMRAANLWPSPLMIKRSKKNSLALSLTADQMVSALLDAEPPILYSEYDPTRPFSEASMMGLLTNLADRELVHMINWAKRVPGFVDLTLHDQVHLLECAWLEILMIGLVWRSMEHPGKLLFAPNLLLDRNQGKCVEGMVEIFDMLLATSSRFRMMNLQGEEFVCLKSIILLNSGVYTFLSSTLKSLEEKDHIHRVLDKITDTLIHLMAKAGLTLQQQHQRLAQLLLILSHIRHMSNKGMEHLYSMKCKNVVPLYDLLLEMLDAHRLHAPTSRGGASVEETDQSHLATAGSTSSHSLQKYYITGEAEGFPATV
Procedure, shortened: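 Cell-free MCF7-derived ER preparation, specific radioligand displaced by test compound, read by scintillation counting 18 h post-dosing. Duplicate single-point 25 uM screen, then concentration-response confirmation; DMSO baseline.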

Measured: AC50

Sc1nc2ccccc2s1
active: [12] 0.211 nM | [14] 0.124 nM | [16] 0.00175 µM | [18] 0.128 nM
not listed: [20]
inactive: all other assays above

CNC(=C[N+](=O)[O-])NCCSCc1csc(CN(C)C)n1
not listed: [12] | [19] | [20]
inactive: all other assays above

Oc1cccc2ccccc12
active: [2] 100 µM
not listed: [15] | [20]
inactive: all other assays above

CC(=O)O[C@]1(C(C)=O)CC[C@H]2[C@@H]3C=C(C)C4=CC(=O)CC[C@]4(C)[C@H]3CC[C@@]21C
inactive: [20] | [12] | [13] | [14] | [15] | [17] | [18] | [19]

CC/C=C\CCO
not listed: [12] | [14] | [15] | [16] | [19] | [20]
inactive: all other assays above

Cc1c(C(N)=O)cc([N+](=O)[O-])cc1[N+](=O)[O-]
inactive: [12] | [15] | [16] | [17] | [18] | [19]

OCCOCCOCCOCCOCCO
not listed: [20]
inactive: all other assays above

COc1ccccc1Oc1c(NS(=O)(=O)c2ccc(C(C)(C)C)cc2)nc(-c2ncccn2)nc1OCCO
inactive: [12] | [13] | [14] | [17]

CC(=O)Nc1c(I)c(NC(C)=O)c(I)c(C(=O)O)c1I
inactive: [1] | [2] | [3] | [4] | [5] | [6] | [7] | [8] | [9] | [10] | [11]

CC1(O)CSC(C)(O)CS1 (stereo not given)
inactive: [20] | [12] | [13] | [14] | [15] | [17] | [18] | [19]

CCc1cc(C(N)=S)ccn1
not listed: [20]
inactive: all other assays above

CC1=CCCC(C)(C)C12CCC(C)O2 (stereo not given)
not listed: [12] | [14] | [19] | [20]
inactive: all other assays above

C1CN(CCOCCN2CCOCC2)CCO1
inactive: [12] | [15]

CCCCCCCCCCCCSC#N
inactive: [20] | [13] | [14] | [15] | [16]

Oc1ccc(Cl)cc1C1CCCC1
active: [4] 56.6 µM | [8] 54.7 µM | [9] 52 µM | [11] 61.3 µM | [16] 66.6 µM | [19] 55.6 µM
not listed: [20]
inactive: all other assays above
